Records with an inconclusive call do not appear. Activity calls are given as the source filed them. Calls follow the shape of the dose curve; as a rule, active = well fitted curve in the direction sought with a large enough effect in the repeat runs; inconclusive = weak or mixed curves; inactive = no such curve, though single readings can be large; an effect the other way counts as inactive or inconclusive.
Assays:
[1] = Caspase-3/7 induction in HepG2 cells by small molecules, qHTS assay (AID 1346978); also: nearly all actives have a fitted effect of over 15% in size
How it was run: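 Caspase-3/7 induction was measured by Caspase-Glo 3/7 luminescence (30 min, room temperature) after a 17 hr compound exposure of wild-type HepG2 cells seeded at 2,000 per well and pre-incubated 5 hr.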

[2] = Caspase-3/7 induction in CHO-K1 cells by small molecules, qHTS assay (AID 1346980); also: nearly all actives have a fitted effect of over 15% in size
How it was run: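 Luminescent Caspase-Glo 3/7 read (30min, room temperature) quantified apoptosis induction. Cells were wild-type CHO-K1, treated with compound for 17hr at 37 C and 5% CO2.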

[3] = Caspase-3/7 induction in HepG2 cells by small molecules, qHTS cell viability counter screen (AID 1346981); also: nearly all actives have a fitted effect of over 30% in size; also: potency is read from the fitted curve at half-maximal effect; as to activity change, negative = cytotoxicity: series mostly up to about 92 µM
How it was run: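 CellTiter-Fluor fluorescence measured viability in the same wells used for Caspase-Glo 3/7. HepG2 (wild type) at 2,000 cells/well were pre-incubated 5 hr, dosed, and given reagent at 16 hr, with 1 hr further at 37C.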

[4] = Caspase-3/7 induction in CHO-K1 cells by small molecules, qHTS cell viability counter screen (AID 1346979); also: nearly all actives have a fitted effect of over 35% in size; also: potency is read from the fitted curve at half-maximal effect
How it was run: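 Following a 5hr settling period, CHO-K1 cells at 1,500 per well received DMSO-dissolved compounds. Cell viability was quantified 16hr later by CellTiter-Fluor fluorescence, measured after 1hr with reagent at 37C.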

[5] = molecular target: Cytochrome P450 2D6 (Homo sapiens) (UniProt P10635); assay: Cytochrome P450 Family 2 Subfamily D Member 6 (CYP2D6) small molecule antagonists: luciferase reporter qHTS assay (AID 1671196); also: nearly all actives have a fitted effect of over 50% in size; also: potency is read from the fitted curve at half-maximal effect; as to activity change, negative = inhibition: series mostly up to about 120 µM
How it was run: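 CYP2D6 activity was followed as luminescence from its luciferin product after a 1 h NADPH-driven reaction at room temperature. Enzyme-substrate mix and compound were pre-incubated for 10 min, and the signal was read 20 min after adding detection reagent.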

[6] = molecular target: Cytochrome P450 2C19 (Homo sapiens) (UniProt P33261); assay: Cytochrome P450 Family 2 Subfamily C Member 19 (CYP2C19) small molecule antagonists: luciferase reporter qHTS assay (AID 1671197); also: nearly all actives have a fitted effect of over 65% in size; also: potency is read from the fitted curve at half-maximal effect; as to activity change, negative = inhibition: series mostly up to about 120 µM
How it was run: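 Enzyme-substrate mix with proluciferin substrate (P450-Glo CYP2C19 system) preincubated with compounds 10 min at room temperature; NADPH regeneration solution added, 37C for 1 h; detection reagent stops reaction, luminescence read after 20 min. Ketoconazole positive control.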

[7] = molecular target: Nuclear receptor subfamily 1 group I member 2 (Homo sapiens) (UniProt O75469); assay: Human pregnane X receptor (PXR) small molecule agonists, qHTS assay (AID 1346982); also: nearly all actives have a fitted effect of over 35% in size; also: potency is read from the fitted curve at half-maximal effect
How it was run: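 Agonist mode: luminescence from ONE-Glo after 24 h compound exposure at 37C in HepG2 cells carrying hPXR-responsive CYP3A4 luciferase, plated in charcoal-stripped serum medium 5 h beforehand.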

[8] = molecular target: Nuclear receptor subfamily 1 group I member 2 (Rattus norvegicus) (UniProt Q9R1A7); assay: Rat pregnane X receptor (rPXR) activation by small molecules, qHTS assay (AID 1346983); details: rPXR luciferase reporter cells, One-Glo luminescence, 24 h; max activation: stronger effect = higher value; also: nearly all actives have a fitted effect of over 20% in size
How it was run: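 Luminescent readout (One-Glo luciferase, 30 min room temperature) followed 24 hr compound treatment at 37 C of rPXR cells plated 2,000 per well and preincubated 5hr; qHTS format with compounds delivered in DMSO.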

[9] = molecular target: Nuclear receptor subfamily 1 group I member 2 (Homo sapiens) (UniProt O75469); assay: CYP3A4 induction through human pregnane X receptor (PXR) by small molecules, qHTS assay (AID 1346984); also: nearly all actives have a fitted effect of over 40% in size
How it was run: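 Read-out is luminescence after One-Glo addition, following a 3 hr, 37C incubation with Luciferin-IPA CYP3A4 substrate (3uM final). Before that, compounds were on DPX-2 cells (HepG2 co-transfected with PXR element plus CYP3A4-promoter luciferase) for 24 hr at 37C.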

[10] = molecular target: Nuclear receptor subfamily 1 group I member 2 (Homo sapiens) (UniProt O75469); assay: Human pregnane X receptor (PXR) activation by small molecules, qHTS assay (AID 1346985); also: nearly all actives have a fitted effect of over 40% in size; also: potency is read from the fitted curve at half-maximal effect
How it was run: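 DPX-2 cells (HepG2 co-transfected with a PXR response element and a CYP3A4-promoter luciferase construct) were seeded at 2,000 per well, rested 5 hr at 37C, then exposed to DMSO-dissolved compounds for 24 hr. Activation was read as luciferase luminescence.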
% is scaled to controls: 0 for no effect and ±100 for the full control effect.

Cytochrome P450 2C19 (Homo sapiens), sequence (P33261 whole entry, looked up): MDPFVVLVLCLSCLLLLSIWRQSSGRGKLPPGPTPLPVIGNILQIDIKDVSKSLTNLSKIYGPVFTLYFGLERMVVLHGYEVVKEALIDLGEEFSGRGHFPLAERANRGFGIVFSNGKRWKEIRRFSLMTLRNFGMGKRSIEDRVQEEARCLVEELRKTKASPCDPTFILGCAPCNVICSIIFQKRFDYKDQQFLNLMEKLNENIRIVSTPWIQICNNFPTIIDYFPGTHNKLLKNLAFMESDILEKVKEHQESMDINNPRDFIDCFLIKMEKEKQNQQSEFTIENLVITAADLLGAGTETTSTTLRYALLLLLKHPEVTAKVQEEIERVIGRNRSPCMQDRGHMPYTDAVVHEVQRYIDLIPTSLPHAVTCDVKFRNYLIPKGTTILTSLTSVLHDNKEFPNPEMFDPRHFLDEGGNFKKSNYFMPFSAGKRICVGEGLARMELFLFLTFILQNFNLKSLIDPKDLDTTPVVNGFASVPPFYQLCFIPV
Cytochrome P450 2D6 (Homo sapiens), sequence (P10635 whole entry, looked up): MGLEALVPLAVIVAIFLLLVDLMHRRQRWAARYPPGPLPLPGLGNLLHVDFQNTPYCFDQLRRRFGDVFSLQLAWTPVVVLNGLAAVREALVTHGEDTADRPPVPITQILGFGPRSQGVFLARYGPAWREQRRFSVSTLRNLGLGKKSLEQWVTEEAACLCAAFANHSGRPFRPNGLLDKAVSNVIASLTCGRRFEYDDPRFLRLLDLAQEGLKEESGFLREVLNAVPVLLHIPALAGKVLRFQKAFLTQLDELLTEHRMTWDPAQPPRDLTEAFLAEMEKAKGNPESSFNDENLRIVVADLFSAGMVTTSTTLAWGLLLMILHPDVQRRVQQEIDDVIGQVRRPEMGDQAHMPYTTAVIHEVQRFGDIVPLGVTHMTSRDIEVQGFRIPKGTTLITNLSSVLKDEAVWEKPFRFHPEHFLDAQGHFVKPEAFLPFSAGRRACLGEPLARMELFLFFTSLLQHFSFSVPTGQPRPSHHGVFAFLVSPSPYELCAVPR
Nuclear receptor subfamily 1 group I member 2 (Homo sapiens), sequence (O75469 whole entry, looked up): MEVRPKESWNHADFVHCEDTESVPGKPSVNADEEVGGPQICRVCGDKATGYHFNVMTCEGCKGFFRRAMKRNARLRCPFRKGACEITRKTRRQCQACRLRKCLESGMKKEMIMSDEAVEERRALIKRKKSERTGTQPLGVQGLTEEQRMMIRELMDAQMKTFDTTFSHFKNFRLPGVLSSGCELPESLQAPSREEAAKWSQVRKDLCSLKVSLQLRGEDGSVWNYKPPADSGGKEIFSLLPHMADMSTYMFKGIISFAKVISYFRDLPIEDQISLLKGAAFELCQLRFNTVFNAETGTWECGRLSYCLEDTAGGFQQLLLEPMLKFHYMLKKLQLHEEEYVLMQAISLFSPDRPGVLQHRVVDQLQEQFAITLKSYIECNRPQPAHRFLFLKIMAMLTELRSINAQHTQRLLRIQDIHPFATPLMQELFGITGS
Nuclear receptor subfamily 1 group I member 2 (Rattus norvegicus), sequence (Q9R1A7 whole entry, looked up): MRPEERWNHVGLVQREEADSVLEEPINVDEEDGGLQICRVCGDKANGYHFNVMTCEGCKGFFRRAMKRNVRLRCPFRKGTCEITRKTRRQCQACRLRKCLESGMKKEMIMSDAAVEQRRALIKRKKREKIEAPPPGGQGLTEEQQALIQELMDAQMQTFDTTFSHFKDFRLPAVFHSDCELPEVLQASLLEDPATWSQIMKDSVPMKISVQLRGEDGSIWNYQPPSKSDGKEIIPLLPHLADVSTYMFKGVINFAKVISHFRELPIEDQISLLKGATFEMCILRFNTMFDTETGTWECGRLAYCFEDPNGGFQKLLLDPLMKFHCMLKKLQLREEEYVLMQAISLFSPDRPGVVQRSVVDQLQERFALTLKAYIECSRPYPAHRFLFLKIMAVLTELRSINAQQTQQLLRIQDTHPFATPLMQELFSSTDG

C[C@H](CCC(=O)O)[C@H]1CC[C@H]2[C@@H]3CC[C@@H]4C[C@H](O)CC[C@]4(C)[C@H]3C[C@H](O)[C@]12C
active: Potency [3] 54.6 µM
inactive: Potency [1] | Potency [2]

Cc1ccc(C(=O)Oc2ccc(C(O)CNC(C)(C)C)cc2OC(=O)c2ccc(C)cc2)cc1 (configuration not stated)
inactive: Potency [1] | Potency [3]
active: Potency [4] 29.8 µM

CC(C)CC(=O)C1C(=O)c2ccccc2C1=O
active: Potency [4] 61.1 µM | Potency [6] 39.9 µM
inactive: Potency [1] | Potency [2] | Potency [5]

CN(C)c1ccc(C(c2ccccc2)c2ccc(N(C)C)cc2)cc1
active: Potency [4] 1.09 µM | Potency [7] 21.7 µM | Potency [5] 31.7 µM | Potency [6] 1.59 µM
inactive: Potency [1] | Potency [2]

CC(CSC(=O)c1ccccc1)C(=O)N1C[C@@H](Sc2ccccc2)C[C@H]1C(=O)O (some centres not stated)
inactive: caspase activation [1] 0.287% [at 19 µM] | caspase-3/7 activation [2] 0.0462% [at 19 µM] | activity change, negative = cytotoxicity [3] -2.03% [at 19 µM] | activation [7] 21.6% [at 19 µM] | max activation [8] -2.82% | Potency [9] | Potency [10] | activity change, negative = inhibition [5] 2.02% [at 23.6 µM] | Potency [6]

CC(=O)c1ccc2c(c1)N(CCCN1CCC(CCO)CC1)c1ccccc1S2
inactive: Potency [1] | Potency [2] | max activation [8] -2.34% | Potency [10]
active: Potency [4] 29.8 µM

Nc1ccc([N+](=O)[O-])c(C(F)(F)F)c1
inactive: Potency [1] | Potency [2] | Potency [7] | Potency [5]
active: Potency [4] 29.8 µM

CO[C@@H]1[C@H](OC(=O)/C=C/C=C/C=C/C=C/C(=O)O)CC[C@]2(CO2)[C@H]1[C@@]1(C)O[C@@H]1CC=C(C)C
inactive: Potency [1] | Potency [2] | Potency [3] | max activation [8] 0.0882% | Potency [9] | Potency [10]
active: Potency [7] 15.4 µM

O=C(O)c1ccc(S(=O)(=O)O)cc1C(=O)O
inactive: Potency [1] | Potency [4] | Potency [2] | Potency [7] | Potency [5]

NCC(=O)O
inactive: caspase activation [1] -0.745% [at 19 µM] | caspase-3/7 activation [2] -1.83% [at 19 µM] | activity change, negative = cytotoxicity [3] 4.32% [at 19 µM]

CC(=O)OC[C@H]1O[C@@H](n2ncc(=O)[nH]c2=O)[C@H](OC(C)=O)[C@@H]1OC(C)=O
active: Potency [5] 4.36 µM
inactive: Potency [1] | Potency [2] | Potency [3] | Potency [7] | max activation [8] -1.15% | Potency [9] | Potency [10] | Potency [6]

CCCCNc1ccc(C(=O)OCCOCCOCCOCCOCCOCCOCCOCCOCCOC)cc1
inactive: Potency [1] | Potency [2] | Potency [3] | Potency [7] | max activation [8] -3.41% | Potency [9] | Potency [10] | Potency [5]

C=CC(=O)OCCOCCOC(=O)C=C
active: Potency [4] 15.4 µM | Potency [3] 61.4 µM
inactive: Potency [1] | Potency [7] | Potency [5]

CCC(C)O (configuration not stated)
inactive: Potency [1] | Potency [2] | Potency [3]

COc1ccc(C(=O)Nc2nc3ccccc3c(NCc3ccccc3)c2C#N)cc1
inactive: Potency [1] | Potency [2] | Potency [5]
active: Potency [4] 19.3 µM | Potency [7] 7.7 µM | Potency [6] 17.8 µM

C=CC(=O)OCCOc1ccccc1
inactive: Potency [1] | Potency [2] | Potency [3]

O=C(c1ccc(F)cc1)C1CCN(CCn2c(=S)[nH]c3ccccc3c2=O)CC1
active: Potency [7] 10.6 µM | Potency [5] 4.36 µM
inactive: Potency [1] | Potency [2] | Potency [3] | max activation [8] 1.09%

c1ccc(C(O[C@H]2CCCN(CCc3ccc4c(c3)OCO4)C2)c2ccccc2)cc1
inactive: Potency [1] | Potency [4] | Potency [2]
active: Potency [5] 2.45 µM

O=C1[C@H]2CCCC[C@H]2C(=O)N1CCCCN1CCN(c2nsc3ccccc23)CC1
inactive: Potency [1] | Potency [2] | Potency [3] | max activation [8] 2.09%
active: Potency [7] 5.31 µM | Potency [10] 12.6 µM

C=C(C)C(=O)OCC
inactive: Potency [1] | Potency [2] | Potency [3] | Potency [7] | Potency [5]

CCCNCC(O)COc1ccccc1C(=O)CCc1ccccc1 (configuration not stated)
inactive: Potency [1] | Potency [2] | Potency [3]

CCCCc1nc2cccnc2n1Cc1ccc(-c2ccccc2-c2nnn[nH]2)cc1
inactive: Potency [1] | Potency [2] | Potency [5] | Potency [6]
active: Potency [4] 48.6 µM | Potency [7] 61.1 µM

c1ccc(-c2ccccn2)nc1
active: Potency [7] 24.3 µM
inactive: Potency [1] | Potency [4] | Potency [3] | Potency [5] | Potency [6]

Cc1[nH]c(C)c(Cl)c(=O)c1Cl
inactive: caspase activation [1] 0.0051% [at 19 µM] | caspase-3/7 activation [2] -0.964% [at 19 µM] | activity change, negative = cytotoxicity [3] -0.581% [at 19 µM] | activation [7] -7.31% [at 19 µM] | max activation [8] -3.17% | Potency [9] | Potency [10] | activity change, negative = inhibition [5] -9.89% [at 23.6 µM] | Potency [6]

O=C(O)CNCC(=O)O
inactive: caspase activation [1] 2.93% [at 8.39 µM] | caspase-3/7 activation [2] 0.331% [at 8.39 µM] | activity change, negative = cytotoxicity [3] 1.14% [at 8.39 µM] | activation [7] -2.51% [at 8.39 µM] | activity change, negative = inhibition [5] -0.567% [at 10.5 µM]

CNC(=O)CN(CCN(CCN(CC(=O)[O-])CC(=O)NC)CC(=O)[O-])CC(=O)[O-].O.[Gd+3]
inactive: Potency [1] | Potency [2] | Potency [3] | Potency [7] | Potency [5]

OCCN1CCN(CCCN2c3ccccc3C=Cc3ccccc32)CC1
inactive: Potency [1] | Potency [4] | Potency [2] | max activation [8] -15.2%
active: Potency [7] 6.68 µM | Potency [10] 10 µM | Potency [5] 13.8 µM

Cc1nn(C)c(Oc2ccccc2)c1/C=N/OCc1ccc(C(=O)OC(C)(C)C)cc1
active: Potency [4] 0.0154 µM | Potency [7] 38.6 µM | Potency [6] 2 µM
inactive: Potency [1] | Potency [2] | Potency [5]

O=C(O)C1(C(=O)Nc2ccc(Cl)cc2Cl)CC1
active: Potency [7] 24.3 µM
inactive: Potency [1] | Potency [2] | Potency [3]

Source: PubChem BioAssay (Tox21)
